# Assay results as given in PubChem BioAssay (Tox21).
# Several values for one entry are separate records, joined by “and”; a condition that tells them apart may be missing. Equal entries are not always repeated. Results filed as inconclusive are left out. Entries that show only a call come without a potency. Some compounds were tested as several samples or in several runs, with calls that do not always agree. Activity calls are given as the source filed them. Unless noted, calls come from the whole dose curve; as a rule, active = well fitted curve in the direction sought with a large enough effect in the repeat runs; inconclusive = weak or mixed curves; inactive = no such curve, though single readings can be large; an effect the other way counts as inactive or inconclusive.
# Tests used:
# [1] = qHTS assay to identify aromatase inhibitors - cell viability counter screen (AID 743084);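 note: cells stimulated with testosterone during compound exposure; nearly all actives have a fitted effect of over 55% in size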; note: potency is the fitted concentration of half-maximal effect
# [2] = target: Aryl hydrocarbon receptor (Homo sapiens) (UniProt P35869); assay: qHTS assay to identify small molecule that activate the aryl hydrocarbon receptor (AhR) signaling pathway (AID 743085); note: nearly all actives have a fitted effect of over 15% in size; note: potency is the fitted concentration of half-maximal effect;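 for activation: HG2L7.5c1 human HepG2 liver cells with stably integrated DRE-driven firefly reporter; series mostly up to about 70 µM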
# Outline: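 Stably transfected human liver carcinoma cells (HG2L7.5c1; 20 DRE-firefly luciferase) were incubated 5 h, dosed, and kept 24 h at 37C. Agonism was scored from increased luciferase luminescence.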
# [3] = qHTS assay to identify small molecule that activate the aryl hydrocarbon receptor (AhR) signaling pathway - cell viability counter screen (AID 743086); note: nearly all actives have a fitted effect of over 45% in size; note: potency is the fitted concentration of half-maximal effect;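 for viability change, negative = cytotoxic: HepG2 liver cells carrying the AhR DRE luciferase reporter; series mostly up to about 70 µM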
# Outline: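 HepG2-AhR-luc (HG2L7.5c1) cells, 4000/well, treated 24 h at 37 C with compound; viability measured as CellTiter-Fluor fluorescence after 30 min in the same wells as the luciferase read.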
# [4] = target: Peroxisome proliferator-activated receptor gamma (Homo sapiens) (UniProt P37231); assay: qHTS assay to identify small molecule agonists of the peroxisome proliferator-activated receptor gamma (PPARg) signaling pathway (AID 743094; active = well fitted activation curve with a large enough effect in the signal ratio in the repeat runs, not every such curve was filed as active; the % refers to the signal ratio)
# Outline: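 HEK293H PPARg-bla cells, 5 h settle at 37C/5% CO2; compound (DMSO) 17 h, 37C; B/G FRET substrate 1 h RT; fluorescence intensity read-out. qHTS format.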
# [5] = qHTS assay for small molecule agonists of the antioxidant response element (ARE) signaling pathway (AID 743202; active = well fitted activation curve with a large enough effect in the signal ratio in the repeat runs, not every such curve was filed as active; the % refers to the signal ratio; note: potency is the fitted concentration of half-maximal effect)
# Outline: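 HepG2 ARE-bla reporter line, 2,000 cells/well; 5 h preincubation 37 C/5% CO2; compound (DMSO) 16 h 37 C; B/G FRET substrate 2 h RT; fluorescence intensity.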
# [6] = qHTS assay for small molecule agonists of the antioxidant response element (ARE) signaling pathway - cell viability counter screen (AID 743203; calls by dose curve; note: nearly all actives have a fitted effect of over 55% in size; note: potency is the fitted concentration of half-maximal effect)
# Outline: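 Luminescence read-out (CellTiter-Glo, 30 min at room temperature) measured cell viability in the same wells as the ARE beta-lactamase reporter. HepG2 ARE-bla cells were treated with compounds for 16 hrs at 37C/5% CO2.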
# [7] = qHTS assay for small molecule activators of the heat shock response signaling pathway - cell viability counter screen (AID 743209); note: nearly all actives have a fitted effect of over 50% in size; note: potency is the fitted concentration of half-maximal effect
# Outline: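 HSE-bla HeLa; 1500 cells/well; overnight 37 C, 5% CO2; compound 5 h 37 C; LiveBLAzer B/G substrate 2.5 h RT; CellTiter-Glo 30 min RT; luminescence.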
# [8] = qHTS assay for small molecule activators of the heat shock response signaling pathway (AID 743210; active = well fitted activation curve with a large enough effect in the signal ratio in the repeat runs, with a control signal flat, not every such curve was filed as active; the % refers to the signal ratio;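 note: HeLa cells with beta-lactamase reporter driven by heat shock elements; series mostly up to about 63 µM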)
# Outline: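 Beta-lactamase reporter read-out: FRET substrate fluorescence after 2.5 h at RT, following 5 h compound treatment at 37 C of HeLa cells carrying HSE-driven bla reporter; quantitative HTS format.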
# [9] = qHTS assay to identify small molecule antagonists of the peroxisome proliferator-activated receptor gamma (PPARg) signaling pathway - cell viability counter screen (AID 743194); conditions: Potency: co-treated with 50 nM rosiglitazone unless noted; note: nearly all actives have a fitted effect of over 55% in size; note: potency is the fitted concentration of half-maximal effect
# Outline: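 Cytotoxicity counter screen in PPARg-bla HEK293H cells, same wells as reporter assay. Compounds plus 50 nM rosiglitazone (final) for 17 h at 37 C, then viability read by CellTiter-Glo luminescence.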
# [10] = target: Peroxisome proliferator-activated receptor gamma (Homo sapiens) (UniProt P37231); assay: qHTS assay to identify small molecule antagonists of the peroxisome proliferator-activated receptor gamma (PPARg) signaling pathway (AID 743191; calls by dose curve; note: series mostly up to about 63 µM; nearly all actives have a fitted effect of over 30% in size)
# Outline: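 GeneBLAzer PPARg UAS-bla HEK293H cells, 5 h post-plating, exposed to compounds 17 h at 37C. LiveBLAzer B/G FRET substrate added for 1 h at room temperature; beta-lactamase reporter read by fluorescence intensity.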
# Aryl hydrocarbon receptor (Homo sapiens), sequence (P35869 whole entry, looked up): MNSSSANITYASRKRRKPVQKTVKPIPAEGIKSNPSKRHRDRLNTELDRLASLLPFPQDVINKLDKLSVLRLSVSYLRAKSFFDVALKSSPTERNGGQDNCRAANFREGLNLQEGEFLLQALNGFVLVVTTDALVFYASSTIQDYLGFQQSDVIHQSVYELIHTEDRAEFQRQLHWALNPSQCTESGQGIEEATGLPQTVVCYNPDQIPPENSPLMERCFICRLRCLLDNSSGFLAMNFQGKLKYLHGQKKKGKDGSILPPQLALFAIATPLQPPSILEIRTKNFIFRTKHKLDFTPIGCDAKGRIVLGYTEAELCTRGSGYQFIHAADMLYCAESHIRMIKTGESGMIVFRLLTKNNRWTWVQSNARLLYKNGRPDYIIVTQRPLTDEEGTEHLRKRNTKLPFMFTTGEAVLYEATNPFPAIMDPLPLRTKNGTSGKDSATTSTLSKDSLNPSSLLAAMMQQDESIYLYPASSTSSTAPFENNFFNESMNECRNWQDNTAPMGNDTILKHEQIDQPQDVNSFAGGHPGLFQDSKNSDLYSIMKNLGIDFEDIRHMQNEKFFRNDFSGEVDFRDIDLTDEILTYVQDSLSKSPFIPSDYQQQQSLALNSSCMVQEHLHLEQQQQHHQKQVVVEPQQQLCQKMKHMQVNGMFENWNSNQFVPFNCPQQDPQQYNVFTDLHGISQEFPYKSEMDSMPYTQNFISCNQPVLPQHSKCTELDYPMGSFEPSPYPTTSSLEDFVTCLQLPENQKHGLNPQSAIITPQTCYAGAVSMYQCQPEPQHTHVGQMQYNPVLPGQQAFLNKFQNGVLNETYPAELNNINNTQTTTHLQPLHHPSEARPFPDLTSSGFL
# Peroxisome proliferator-activated receptor gamma (Homo sapiens), sequence (P37231 whole entry, looked up): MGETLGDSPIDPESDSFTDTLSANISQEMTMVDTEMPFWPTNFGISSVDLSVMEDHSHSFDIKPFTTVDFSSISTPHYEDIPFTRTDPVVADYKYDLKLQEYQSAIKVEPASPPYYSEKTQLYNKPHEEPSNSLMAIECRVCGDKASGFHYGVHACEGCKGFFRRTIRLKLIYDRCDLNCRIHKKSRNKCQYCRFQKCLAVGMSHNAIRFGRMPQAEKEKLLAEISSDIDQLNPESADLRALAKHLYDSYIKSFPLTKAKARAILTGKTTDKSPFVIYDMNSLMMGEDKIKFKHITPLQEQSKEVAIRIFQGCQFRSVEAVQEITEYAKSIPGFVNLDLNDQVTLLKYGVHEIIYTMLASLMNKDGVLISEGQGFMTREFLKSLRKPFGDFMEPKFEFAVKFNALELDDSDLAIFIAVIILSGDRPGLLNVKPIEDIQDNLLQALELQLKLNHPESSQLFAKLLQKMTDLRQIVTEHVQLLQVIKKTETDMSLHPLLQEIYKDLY
structure (smiles),measurement,setting,value
Clc1cc(Cl)c(-c2cc(Cl)c(Cl)cc2Cl)cc1Cl,Potency,[1],inactive
same,Potency,[2],inactive
same,Potency,[3],inactive
same,Potency,[4],inactive
same,Potency,[5],inactive
same,Potency,[6],inactive
same,Potency,[7],inactive
same,Potency,[8],inactive
CN(C)c1ccc(N)cc1,Potency,[1],66.9 µM (active)
same,Potency,[2],18.9 µM (active)
same,Potency,[3],66.9 µM (active)
same,Potency,[4],inactive
same,Potency,[6],inactive
same,Potency,[7],inactive
same,Potency,[8],inactive
CNC(=O)Oc1cc(C)cc(C(C)C)c1,Potency,[1],inactive
same,Potency,[2],inactive
same,Potency,[3],inactive
same,Potency,[4],inactive
same,Potency,[6],inactive
same,Potency,[7],inactive
same,Potency,[8],inactive
[O]=[Cr](=[O])([OH])[O][Cr](=[O])(=[O])[OH],Potency,[1],inactive
same,Potency,[2],inactive
same,Potency,[3],inactive
same,Potency,[4],inactive
same,Potency,[9],3.93 µM (active) and 7.74 µM (active)
same,Potency,[6],21.9 µM (active) and 30.6 µM (active)
same,Potency,[7],39.3 µM (active) and 43.6 µM (active)
CCCCN(CCCC)C(=S)S,Potency,[1],inactive
same,Potency,[2],inactive
same,Potency,[3],inactive
same,Potency,[4],inactive
same,Potency,[9],inactive
same,Potency,[5],inactive
same,Potency,[6],inactive
same,Potency,[7],inactive
ClCBr,Potency,[1],inactive
same,Potency,[2],inactive
same,Potency,[3],inactive
same,Potency,[4],inactive
same,Potency,[10],inactive
same,Potency,[6],inactive
same,Potency,[7],inactive
same,Potency,[8],inactive
N#CSCc1ccccc1,Potency,[1],inactive
same,Potency,[2],inactive
same,Potency,[3],inactive
same,Potency,[4],inactive
same,Potency,[9],inactive
same,Potency,[5],inactive
same,Potency,[6],inactive
same,Potency,[7],inactive
same,Potency,[8],inactive
CC[C@H](C)[C@H]1O[C@]2(C=C[C@@H]1C)C[C@@H]1C[C@@H](C/C=C(\C)[C@@H](O[C@H]3C[C@H](OC)[C@@H](O[C@H]4C[C@H](OC)[C@@H](NC)[C@H](C)O4)[C@H](C)O3)[C@@H](C)/C=C/C=C3\CO[C@@H]4[C@H](O)C(C)=C[C@@H](C(=O)O1)[C@]34O)O2,Potency,[1],9.69 µM (active)
same,Potency,[2],inactive
same,Potency,[3],4.33 µM (active)
same,Potency,[9],2450 nM (active)
same,Potency,[6],4330 nM (active)
same,Potency,[7],13.8 µM (active)
CCCCn1cc[n+](C)c1 (tested in a mixture with another compound),Potency,[1],inactive
same,Potency,[2],inactive
same,Potency,[3],inactive
same,Potency,[9],inactive
same,Potency,[6],inactive
same,Potency,[7],inactive
Nc1ccccc1-c1ccccc1,Potency,[1],inactive
same,Potency,[2],inactive
same,Potency,[3],inactive
same,Potency,[9],inactive
same,Potency,[6],inactive
same,Potency,[7],inactive
Cc1cc2c3c(c1)C(c1ccccc1)=N[C@@H](NC(=O)c1ccncc1)C(=O)N3CC2,Potency,[1],inactive
same,Potency,[2],inactive
same,Potency,[3],inactive
same,Potency,[9],inactive
same,Potency,[5],inactive
same,Potency,[6],inactive
same,Potency,[7],inactive
same,Potency,[8],inactive
CC(C)C(Nc1ccc(C(F)(F)F)cc1Cl)C(=O)OC(C#N)c1cccc(Oc2ccccc2)c1 (centres undefined),Potency,[1],inactive
same,Potency,[2],inactive
same,Potency,[3],inactive
same,Potency,[9],inactive
same,Potency,[6],inactive
same,Potency,[7],inactive
CC(=O)[O][Pb]([c]1ccccc1)([c]1ccccc1)[c]1ccccc1,Potency,[1],0.193 µM (active)
same,Potency,[2],inactive
same,Potency,[3],3.86 µM (active)
same,Potency,[9],110 nM (active)
same,Potency,[6],172 nM (active)
same,Potency,[7],9.77 µM (active)
[F][Sn]([c]1ccccc1)([c]1ccccc1)[c]1ccccc1,Potency,[1],3.06 µM (active)
same,Potency,[2],inactive
same,Potency,[3],3.86 µM (active)
same,Potency,[9],616 nM (active)
same,Potency,[6],344 nM (active)
C=CC(=O)[O][Sn]([CH2]CCC)([CH2]CCC)[CH2]CCC,Potency,[1],3.44 µM (active)
same,Potency,[2],inactive
same,Potency,[3],4.33 µM (active)
same,Potency,[9],389 nM (active)
same,Potency,[6],686 nM (active)
same,Potency,[7],3.09 µM (active)
O=C(NC(=O)c1c(F)cccc1F)Nc1ccc(Oc2ccc(C(F)(F)F)cc2Cl)cc1F,Potency,[1],inactive
same,Potency,[2],inactive
same,Potency,[3],inactive
same,Potency,[6],inactive
same,Potency,[7],inactive
O=C(O)[C@H](O)[C@@H](O)C(=O)O,Potency,[1],inactive
same,Potency,[2],inactive
same,Potency,[3],inactive
same,Potency,[9],inactive
same,Potency,[5],inactive
same,Potency,[6],inactive
same,Potency,[7],inactive
C=Cc1cccc(CCl)c1,Potency,[1],inactive
same,Potency,[2],inactive
same,Potency,[3],inactive
same,Potency,[9],inactive
same,Potency,[5],55.9 µM (active)
same,Potency,[6],inactive
same,Potency,[7],inactive
same,Potency,[8],inactive
C=C(C)C(=O)[O][Sn]([CH2]CCC)([CH2]CCC)[CH2]CCC,Potency,[1],2.73 µM (active)
same,Potency,[2],inactive
same,Potency,[3],2.73 µM (active)
same,Potency,[9],549 nM (active)
same,Potency,[6],433 nM (active)
same,Potency,[7],1.1 µM (active)
CC(=O)[O-].CC(=O)[O-].O.O.[Zn+2],Potency,[1],inactive
same,Potency,[2],inactive
same,Potency,[3],inactive
same,Potency,[5],inactive
same,Potency,[6],inactive
same,Potency,[7],inactive
CCN(CC)C(=S)S,Potency,[1],8.71 µM (active) and 7.65 µM (active) and 4.86 µM (active)
same,Potency,[2],inactive
same,Potency,[3],inactive and 19.2 µM (active) and 30.6 µM (active)
same,Potency,[10],inactive
same,Potency,[9],inactive
same,Potency,[6],inactive
same,Potency,[7],6.98 µM (active) and 2.75 µM (active)
[Cl-].[Cl-].[Sn+2],Potency,[1],inactive
same,Potency,[2],inactive
same,Potency,[3],inactive
same,Potency,[6],inactive
same,Potency,[7],inactive
same,Potency,[8],inactive
CCOP(=O)(OCC)Oc1cc(C)nc(C(C)C)n1,Potency,[1],inactive
same,Potency,[2],inactive
same,Potency,[3],inactive
same,Potency,[9],inactive
same,Potency,[6],inactive
same,Potency,[7],inactive
CCCCCCCCCCCCCCn1cc[n+](C)c1,Potency,[1],8.65 µM (active) and 38.1 µM (active)
same,Potency,[2],inactive
same,Potency,[3],34.4 µM (active)
same,Potency,[9],9.79 µM [setting not given] (active) and inactive
same,Potency,[6],24.4 µM (active) and 30.3 µM (active) and inactive
same,Potency,[7],19.5 µM (active) and 21.6 µM (active) and inactive
COC(=O)c1ccccc1S(=O)(=O)NC(=O)Nc1nc(C)nc(OC)n1,Potency,[1],inactive
same,Potency,[2],inactive
same,Potency,[3],inactive
same,Potency,[5],inactive
same,Potency,[6],inactive
same,Potency,[7],inactive
same,Potency,[8],inactive
CC(=O)[O-].CC(=O)[O-].CC(=O)[O-].[Sb+3],"activity change, negative = cytotoxicity",[1],6.01% [at 8.47 µM] (inactive)
same,activation,[2],0.374% [at 8.47 µM] (inactive)
same,"viability change, negative = cytotoxic",[3],5.29% [at 8.47 µM] (inactive)
same,"activity change, negative = cytotoxicity",[9],"-5.68% [at 5.95 µM, co-treated with 50 nM rosiglitazone] (inactive)"
same,activation,[5],-8.79% [at 8.36 µM] (inactive)
same,"viability change, negative = cytotoxic",[6],-9.94% [at 8.36 µM] (inactive)
same,"activity change, negative = cytotoxicity",[7],4.7% [at 5.95 µM] (inactive)
CC1(C)C(C=C(Cl)Cl)C1C(=O)OC(C#N)c1ccc(F)c(Oc2ccccc2)c1 (centres undefined),Potency,[1],inactive
same,Potency,[2],inactive
same,Potency,[3],inactive
same,Potency,[10],inactive
same,Potency,[9],inactive
same,Potency,[5],inactive
same,Potency,[6],inactive
same,Potency,[7],inactive
CC1(C)[C@H](/C=C2\CCSC2=O)[C@@H]1C(=O)OCc1coc(Cc2ccccc2)c1,Potency,[1],inactive
same,Potency,[2],inactive
same,Potency,[3],inactive
same,Potency,[9],inactive
same,Potency,[7],inactive
Cc1ccc2cc3c(ccc4ccccc43)c3c2c1CC3,Potency,[1],inactive
same,Potency,[2],0.487 µM (active)
same,Potency,[3],inactive
same,Potency,[9],inactive
same,Potency,[5],1.22 µM (active)
same,Potency,[6],inactive
same,Potency,[7],inactive
O=[N+]([O-])[O-].[Tl+],Potency,[1],inactive
same,Potency,[2],inactive
same,Potency,[3],inactive
same,Potency,[9],inactive
same,Potency,[7],inactive
